# FMDV antiviral: High Throughput Screening for Foot and Mouth Disease Virus Antivirals; Potency, µM (highest dose often 57.9 µM), for inactives: at the highest dose activity change, negative = inhibition, hits mostly inhibitors; FMDV antiviral cell-based qHTS; 1.2% of 410,000 active; calls by dose curve; tested in HEK293T cells; note: read-out not given here; nearly all actives have a fitted effect of over 45% in size
# Sm TGR inh: qHTS Assay for the Inhibitors of Schistosoma Mansoni Peroxiredoxins. AID 485364, 2010. Potency, µM (highest dose often 114 µM), inactives show top-dose activity change, negative = inhibition, usual class: inhibitors. 3% of 360,000 active. purified TGR, DTNB reduction, TNB absorbance 405 nm; note: nearly all actives have a fitted effect of over 60% in size
#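 Kinetic colorimetric format: TGR-catalysed, NADPH-driven DTNB reduction monitored via TNB absorbance. Enzyme dispensed at 20 nM; compound exposure 15 min at room temperature before reaction start.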
# TbPYK inhibitor: qHTS of Trypanosoma Brucei Inhibitors. pyruvate kinase (Trypanosoma brucei), Q57TT1. TbPYK enzyme, Kinase-Glo Plus ATP luminescence, 45 min. Potency, µM (doses to about 76.8 µM), inactives show top-dose activity, negative = inhibition, actives largely listed as inhibitors. 0.12% of 410,000 active; note: nearly all actives have a fitted effect of over 50% in size
#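 Quantitative HTS: titrated library compounds versus trypanosomal pyruvate kinase in TEA buffer (pH 7.2) containing KCl, MgCl2, BSA and Tween-20. Reactions were initiated with ADP, 130 uM final. Kinase-Glo Plus luminescence was read after 45 min at RT.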
# RE007 growth inh: qHTS Assay for Inhibitors of the HIV-1 protein Vpr; S. pombe RE007 Vpr strain, BacTiter-Glo ATP luminescence, 24 h; Potency, µM (series often up to 92.2 µM), for inactives: at the top dose activity change, negative = less growth, most hits filed as inhibitors; 0.21% of 360,000 active; AID 651644, 2012; active = well fitted falling curve with a large enough effect; inconclusive = small, poorly fitted or top-dose-only effect; inactive = no such curve, though single readings can be large or run the other way; note: nearly all actives have a fitted effect of over 50% in size
#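 Fission yeast strain RE007, carrying one chromosomally integrated HIV-1 vpr copy, was seeded at OD 0.01 in PMG+AL medium with 23 nL pinned compound. After 24 h at 30 °C and 99% humidity, viability was read by BacTiter-Glo luminescence.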
# * hit, by the source's call; ? = inconclusive; nt = no result shown; ! = a repeat was not active; [ ] = dose if it differs, or a comment. Rows were chosen to be rich in hits. Some 3.7% of all compounds tested hit in one or more screens of this group. Unless noted, calls come from the whole dose curve; as a rule, active = well fitted curve in the direction sought with a large enough effect; inconclusive = small, poorly fitted or top-dose-only effect, or another doubt; inactive = no such curve, though single readings can be large; an effect the other way counts as inactive or inconclusive. % is set by controls: 0 for no effect and ±100 for the full control effect; potency is the fitted concentration of half-maximal effect.
SMILES,FMDV antiviral,Sm TGR inh,TbPYK inhibitor,RE007 growth inh
COc1cc2cc(CNc3ccccc3)c(=O)n(CC(=O)Nc3cccc(Cl)c3C)c2cc1OC,31.5%,?,-7.0%,nt
CCN(CC)c1ccc(-c2nc(-c3ccccn3)no2)cc1[N+](=O)[O-],-23.3%,50.1µM*,-3.8%,nt
O=C1COc2ccc(N3C(=O)C=CC3=O)cc2N1,nt,0.398µM*,nt,nt
O=C(NCc1ccco1)c1cc2ccc(O)cc2oc1=O,0.0%,?,?,35.5µM*
Cc1cc(C)n(-c2nc3ccccc3nc2Nc2ccc(Cl)c(Cl)c2)n1,-2.6%,8.5%,0.0%,nt
COc1ccc(COC(=O)C2=C(C)NC(=O)NC2c2ccc(F)cc2)cc1 (centres undefined),25.1µM*,0.3%,-6.0%,6.3%
C=Cc1ccc(Cn2nc(-c3ccc(C)c(S(=O)(=O)N(CC)CC)c3)ccc2=O)cc1,-14.9%,-0.2%,-16.4%,nt
COC(CN(C(=O)CCl)C(C(=O)NC1CCCC(C)C1C)c1ccc(C)cc1)OC (centres undefined),?,39.8µM*,13.2%,-10.8%
COc1cc(OC)c(NC(=O)Cc2c(C(=O)O)c(C)cn2C)cc1Cl,-10.0%,-1.7%,-2.6%,nt
COc1ccccc1NC(=O)COc1ccc(C(=O)OCC(=O)NC(C)(C)C)cc1OC,22.4µM*,3.5%,1.7%,3.7%
CCC(c1c(C)[nH]oc1=O)c1c(C)[nH]oc1=O,0.0%,25.1µM*,-10.4%,-0.8%
CCOc1cc(C(C(=O)NCC2CCCO2)N(C(=O)Cn2nnc3ccccc32)c2ccc(NC(C)=O)cc2)ccc1O (centres undefined),16.0%,22.4µM*,-7.7%,2.5%
CC(C)(C)C(=O)Nc1ccc(-c2nc3ccccc3s2)cc1,4.47µM*,0.1%,-21.0%,nt
COc1cc(/C=N/c2oc(C)c(C)c2C#N)cc(Br)c1O,11.3%,11.2µM*,-2.8%,14.1%
O=C(O)c1cccc(NC2=C(N3CCOCC3)C(=O)c3ccccc3C2=O)c1,15.0%,44.7µM*,-1.9%,-15.7%
Cc1ccc(S(=O)(=O)N(C)c2ccc(C(=O)Nc3ccccn3)cc2)cc1,?,-1.8%,-6.8%,6.9%
Cn1c2ccccc2c2cc(C(=O)N3CCOc4ccc(C(C)(O)CCn5cccn5)cc4C3)ccc21 (centres undefined),-10.2%,nt,nt,nt
O=c1oc2ccccc2cc1-c1ccc(O)cc1,25.1%,0.3%,-5.7%,0.4%
COc1ccc(NC(=O)CSc2oc(-c3ccc(C)cc3)nc2S(=O)(=O)c2ccc(C)cc2)c(OC)c1,6.7%,50.1µM*,-6.6%,nt
CC(C)c1nc2sc3c(NCc4ccco4)ncnc3c2c2c1COC(C)(C)C2,0.0%,?,-5.5%,-9.6%
CCOc1ccc(CCNC(=O)C2=C(C)C(=O)OC23CCCCC3)cc1,-10.4%,-2.2%,-4.9%,nt
O=C(Nc1cc(-c2nc3cc(Cl)ccc3o2)ccc1Cl)c1cccc2ccccc12,47.0%,-113.6%,-6.1%,nt
Cc1cccc(C)c1NC(=O)Cn1c(SCC(=O)NCc2ccccc2)nc2ccccc21,-1.1%,1.3%,1.1%,nt
Cc1ccc(S(=O)(=O)c2nc(-c3ccco3)oc2SCC(=O)NCC2CCCO2)cc1 (centres undefined),nt,35.5µM*,-11.6%,1.8%
Nc1c(Cl)cc(C2=NCCn3nc4cc([N+](=O)[O-])ccc4c32)cc1Cl,?,-20.0%,3.7%,2.4%
SMILES,FMDV antiviral,Sm TGR inh,TbPYK inhibitor,RE007 growth inh
Cc1csc(=O)n1CCC(=O)OCC(=O)NCc1ccc(Cl)cc1Cl,-8.8%,-1.5%,-0.7%,9.6%
COC(CN(C(=O)CCl)C(C(=O)NC1CCCCC1)c1ccccc1C)OC (centres undefined),?,7.08µM*,-7.7%,5.4%
CC1(C)CC(C#N)(N2CCOCC2)CCO1 (centres undefined),-7.5%,12.6µM*,6.8%,-17.6%
Cc1cc(NC(=S)Nc2ccc(C)c(Cl)c2)n[nH]1,64.2%,7.08µM*,-10.6%,-16.5%
C=CCc1ccccc1OCC(O)CN1CCN(C(=O)OCC)CC1 (centres undefined),-14.2%,39.8µM*,-7.0%,3.4%
CCOc1ccc(NC(=O)c2sc3nc4n(c(=O)c3c2C)CCCC4)cc1,-17.3%,31.6µM*,5.6%,nt
O=C(C1CCC(CNS(=O)(=O)c2cccs2)CC1)N1CCN(c2ccc(Cl)cc2)CC1 (centres undefined),31.6µM*,3.0%,-1.0%,-11.7%
C#CC[N+](C)(C)CCCCCCCC,-21.6%,5.7%,6.3%,1.1%
CC(C)(C)c1cc(C=C(C#N)C#N)cc(C(C)(C)C)c1O,3.98µM*!,?,-29.6%,-7.8%[18.4 µM]
CC[C@H](C)[C@H]1O[C@]2(C=C[C@@H]1C)C[C@@H]1C[C@@H](C/C=C(\C)[C@@H](O[C@H]3C[C@H](OC)[C@@H](O[C@H]4C[C@H](OC)[C@@H](O)[C@H](C)O4)[C@H](C)O3)[C@@H](C)/C=C/C=C3\CO[C@@H]4[C@H](O)C(C)=C[C@@H](C(=O)O1)[C@]34O)O2,0.0%,nt,nt,nt
CCCN(CCC)C(=O)c1cc([N+](=O)[O-])cc2c1-c1ccc([N+](=O)[O-])cc1C2=C(C#N)C#N,?,5.01µM*,-5.7%,1.2%
CC(C)(C)S(=O)N1Cc2ccc(CO)cc2[C@H]1CCO (some centres undefined),-14.2%,nt,-3.5%,-21.3%
CCN1CCN(C(=O)C(C)Nc2cc(Cl)c(OC)cc2OC)CC1 (centres undefined),3.5%,20µM*,-1.7%,-5.2%
CC1CCN(C(=O)CSc2nc(-c3ccc(C(C)C)cc3)no2)CC1,18.9%,12.1%,1.8%,nt
CCOC(=O)C1CCN(C(c2ccccc2)c2c(O)cc(C)n(Cc3ccco3)c2=O)CC1 (centres undefined),-24.1%,8.91µM*,7.9%,nt
Cc1cccc(NC(=O)CSc2nnc(-c3ccco3)c(-c3ccco3)n2)c1,?,3.55µM*,-20.0%,9.3%
Cc1ccc(/C=C/C(=O)O)cc1S(=O)(=O)N(C)CCO,-3.5%,22.4µM*,38.6%,-0.8%
CN1CCN(c2ccc(Cl)cc2NC(=O)CCN2C(=O)c3ccccc3C2=O)CC1,-6.4%,39.8µM*,0.4%,-14.1%
COc1ccc2c3c(cccc13)C(=O)N(O)C2=O,-11.5%,5.9%,-13.8%,nt
COc1ccc(NC(=O)c2sc3nc4c(cc3c2N)CCCCCC4)cc1Cl,?,-0.7%,0.6%,nt
O=C1Nc2ccccc2/C1=C/c1ccccc1F,-10.0%,-0.2%,-10.3%,-9.0%
OC[C@H]1OC([S-])[C@H](O)[C@@H](O)[C@@H]1O.[Au+] (some centres undefined),-0.5%,nt,nt,nt
CC(=O)c1sc(NC(=O)C=C(C)C)nc1C,47.0%,2.3%,-3.2%,-5.0%
Cc1ccc(CS(=O)(=O)c2cn(CC(=O)N(C)c3ccccc3)c3ccccc23)cc1,-16.3%,-8.2%,-12.5%[15.4 µM],nt
COCCNC(=O)Cn1c(-c2cccs2)cc2cc(Cl)ccc21,-10.9%,0.3%,1.5%,nt
SMILES,FMDV antiviral,Sm TGR inh,TbPYK inhibitor,RE007 growth inh
CC(C)[C@H](NC(=O)OCc1ccccc1)C(=O)OCC(=O)NCc1ccco1,1.0%,nt,-8.8%,-5.4%
COc1ccc(S(=O)(=O)N(CC(=O)Nc2ccc(OC)cc2OC)c2ccc(Cl)cc2)cc1,3.16µM*,9.1%,-8.8%,nt
COc1ccc(Cl)cc1N1C(=O)c2cccnc2C1=O,3.6%,0.8%,0.0%,8.1%
Cc1cccc(C(=O)Nc2ccc(C(=O)OCc3cc(=O)n4nc(C5CC5)sc4n3)cc2)c1,14.1µM*,-0.6%,-4.3%,nt
COc1ccc(C(=O)/C=C2/C(=O)Nc3ccccc32)cc1OC,31.6µM*,-28.0%,-2.2%,nt
CCOc1ccc(C(C)=O)cc1CSc1nnc(-c2cccs2)n1CC1CCCO1 (centres undefined),9.0%,20µM*,0.4%,4.9%
CC(=O)N(c1ccccc1C)C1CCCC1,-9.3%,-0.5%,-1.0%,-14.0%

# Source: PubChem BioAssay (National Center for Advancing Translational Sciences (NCATS))
